ADAM17 inh = ADAM17 inhibitors, primary screen, biochemical, QFRET; recombinant ADAM17, EDANS/DABCYL FRET peptide cleavage; inhibition, % at 6.95 µM; AID 720648, 2013; 0.83% of 370,000 active; Disintegrin and metalloproteinase domain-containing protein 17 (Homo sapiens), P78536;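 active = inhibition above the mean of compounds lying between control limits plus 3 SD, set per campaign, cut at about 8.5% in these data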;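 note: 0% = DMSO-only wells as the low control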
PLCg1 inh = PLC-gamma1 enzyme inhibitors, primary screen, biochemical, fluorescence, purified enzyme | fluorogenic substrate | inhibition, % at 12.2 µM | 0.84% of 370,000 active; in the data active = inhibition above about 9.5%
Target sequence (P19174 whole entry, looked up): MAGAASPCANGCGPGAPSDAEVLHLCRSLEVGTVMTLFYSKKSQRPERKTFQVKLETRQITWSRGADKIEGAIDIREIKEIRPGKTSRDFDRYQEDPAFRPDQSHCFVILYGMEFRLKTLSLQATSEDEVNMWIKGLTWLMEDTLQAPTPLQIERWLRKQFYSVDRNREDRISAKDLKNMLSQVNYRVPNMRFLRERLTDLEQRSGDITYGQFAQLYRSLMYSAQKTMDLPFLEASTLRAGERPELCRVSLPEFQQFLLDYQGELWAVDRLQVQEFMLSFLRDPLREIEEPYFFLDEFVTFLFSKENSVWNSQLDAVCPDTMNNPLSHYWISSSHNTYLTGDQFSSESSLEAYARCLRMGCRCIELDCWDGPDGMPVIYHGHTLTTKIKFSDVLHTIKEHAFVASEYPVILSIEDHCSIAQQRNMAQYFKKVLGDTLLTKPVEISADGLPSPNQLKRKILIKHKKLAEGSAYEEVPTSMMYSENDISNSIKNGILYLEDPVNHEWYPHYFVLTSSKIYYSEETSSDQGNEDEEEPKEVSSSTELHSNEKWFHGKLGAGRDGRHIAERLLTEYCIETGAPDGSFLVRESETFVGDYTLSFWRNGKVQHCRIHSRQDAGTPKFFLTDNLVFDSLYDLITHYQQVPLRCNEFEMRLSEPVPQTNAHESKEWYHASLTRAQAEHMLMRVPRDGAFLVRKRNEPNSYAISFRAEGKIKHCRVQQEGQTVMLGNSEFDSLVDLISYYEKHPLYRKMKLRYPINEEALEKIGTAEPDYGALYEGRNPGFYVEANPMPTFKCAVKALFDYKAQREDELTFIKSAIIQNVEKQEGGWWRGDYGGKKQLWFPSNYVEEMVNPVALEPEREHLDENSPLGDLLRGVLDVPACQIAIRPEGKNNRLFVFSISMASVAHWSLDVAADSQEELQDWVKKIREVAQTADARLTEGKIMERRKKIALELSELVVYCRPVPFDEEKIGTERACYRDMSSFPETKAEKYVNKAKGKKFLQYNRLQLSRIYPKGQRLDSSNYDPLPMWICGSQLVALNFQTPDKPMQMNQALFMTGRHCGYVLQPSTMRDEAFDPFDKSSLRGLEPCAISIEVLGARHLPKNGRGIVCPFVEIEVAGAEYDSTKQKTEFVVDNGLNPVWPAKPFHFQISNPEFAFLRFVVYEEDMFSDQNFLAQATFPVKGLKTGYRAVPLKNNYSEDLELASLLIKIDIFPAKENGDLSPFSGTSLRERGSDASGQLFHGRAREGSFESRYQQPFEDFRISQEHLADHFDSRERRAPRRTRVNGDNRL
PLC-beta3 inh = human PLC-beta3 inhibitors, primary screen, biochemical, fluorescence. Purified PLC-beta3, fluorogenic substrate. 1-phosphatidylinositol 4,5-bisphosphate phosphodiesterase beta-3 (Homo sapiens), Q01970. 0.18% of 370,000 active. AID 720704, 2013. inhibition, % at 12.2 µM;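 note: 0% = median of compound wells on plate and 100% = full blocker control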
KLK7 zymogen act = proKLK7 zymogen activators, primary screen, biochemical, fluorescence intensity; 0.9% of 370,000 active; activation, % at 7 µM; purified proKLK7, EDANS-DABCYL substrate fluorescence; 100% is mature enzyme control, 0% vehicle; Kallikrein-7 (Homo sapiens), P49862;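 active = activation above the mean of all tested compounds plus 3 SD, computed per campaign excluding outliers beyond control limits, cut at about 13% in these data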
ADAM10 inh = human ADAM10 inhibitors, primary screen, biochemical, QFRET, HTS; AID 720582, 2013; recombinant ADAM10, EDANS/DABCYL FRET peptide cleavage, 3 h; 0.62% of 370,000 active; Disintegrin and metalloproteinase domain-containing protein 10 (Homo sapiens), O14672; inhibition, % at 7 µM;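 active = inhibition above a per-campaign cutoff equal to the mean of compounds falling between control-based bounds plus 3 SD, cut at about 20% in these data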;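 note: 0% = DMSO wells while the 100% control is not disclosed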
PLCg1 ctr = PLC-gamma1 enzyme inhibitors, counter-screen for PLC-beta3 inhibitor project, biochemical, fluorescence. shares compounds with PLCg1 inh. purified PLC-gamma1, fluorogenic substrate. inhibition, % at 12.3 µM. 3.1% of 3,300 active. AID 743258, 2014; in the data active = inhibition above about 9.5%
PLCb3 confirm = PLC-beta3 inhibitor confirmation, biochemical, fluorescence, purified enzyme. shares compounds with PLCg1 inh. fluorogenic substrate fluorescence. inhibition, % at 12.3 µM. 1% of 3,300 active. AID 743261, 2014
Active calls of the source: *; i = inactive; nt = no result given. An excerpt weighted towards active compounds, which were near 2.9% of everything screened. Cut-off read from the data, not from the text of the source, unless noted: active = inhibition above about 11%; inactive = the rest.

SMILES | ADAM17 inh | PLCg1 inh | PLC-beta3 inh | KLK7 zymogen act | ADAM10 inh | PLCg1 ctr | PLCb3 confirm
COC(=O)[C@H](C)NC(=O)/C=C/c1ccc(OC)cc1 | -2 | 9.8* | 10 | 0 | 4 | 7 | 3
CCOc1ccc(-n2nc3ccc(N)cc3n2)cc1 | -95 | -424 | i | 7 | -201 | nt | nt
C[C@H]1[C@@H](OC(=O)NCCc2c[nH]c3ccccc23)CC[C@@]23CCCN2C(=O)CCC[C@@H]13 | 1 | -2 | -2 | nt | -1 | nt | nt
COc1cc(NC(=O)Nc2ccc3c(c2)OCO3)cc(OC)c1OC | -2 | -1 | 1 | -1 | 1 | nt | nt
COc1ccc(C(CNC(=O)c2cc3ccccc3o2)N2CCCCC2)cc1 (stereo not drawn) | -1 | 2 | 7 | 0 | 6 | nt | nt
COc1ccc(NC(=O)C(OC(=O)c2cnc(C)cn2)c2ccccc2)cc1Cl (stereo not drawn) | 0 | 9 | 0 | 0 | 1 | nt | nt
CC(C)Oc1ccc(CN2CCC2(C)C(=O)Nc2ccc3c(c2)OCO3)cc1 (stereo not drawn) | 8 | 12* | 8 | 0 | 9 | -1 | 5
CC(=O)Nc1ccc(NC(=O)c2ccc(N(Cc3ccccc3C)S(C)(=O)=O)cc2)cc1 | 1 | 14* | 0 | 0 | 6 | -2 | -1
Cc1cccc(C(=O)Nc2c(-c3ccc(C(F)(F)F)cc3)nc3ncccn23)c1 | -5 | -34 | -40 | 0 | -21 | nt | nt
COc1ccc([N+](=O)[O-])cc1NS(=O)(=O)c1cc(C(=O)O)ccc1OC | 0 | 9.5* | -3 | 0 | 7 | -2 | -1
COc1ccc(C(=O)N2CCCC(Nc3ccc(C)c(C)c3)C2)cc1F (stereo not drawn) | 1 | -4 | -9 | 1 | 1 | nt | nt
COCCNS(=O)(=O)c1ccc(OCC(=O)OC)c(Cl)c1 | -1 | -37 | 7 | 0 | 2 | nt | nt
COCCNC(=O)C1CCCN(Cc2ccc(C#N)cc2)CC1 (stereo not drawn) | 1 | 2 | 3 | 0 | -1 | nt | nt
Cc1ccc(OCC(=O)Nc2cc(S(=O)(=O)N3CCCCC3)ccc2C)c([N+](=O)[O-])n1 | -8 | 10* | 1 | 0 | -4 | -4 | -1
O=C(Nc1ccncc1)c1cccc(S(=O)(=O)N2CCCC2)c1 | 8 | 10* | -3 | 0 | -4 | -2 | -3
CN(C(=O)CCS(=O)(=O)c1ccc2c(c1)oc(=O)n2C)C1CCCCC1 | 2 | 14* | -4 | 0 | -1 | -6 | -1
CCOC(=O)c1c(NC(=O)COC(=O)c2ccccn2)sc(C(=O)N(C)C)c1C | -2 | 1 | -62 | 1 | -6 | nt | nt
N#Cc1ccccc1S(=O)(=O)N1CCN(CC(O)CN2CCOCC2)CC1 (stereo not drawn) | -2 | 9.7* | 0 | -1 | -16 | -4 | 1
O=C(CCc1ccccc1-c1ccccc1CCNC(=O)c1ccccc1)NCc1ccccc1 | -2 | 0 | 3 | 0 | 2 | nt | nt
O=C(NCc1cccnc1)c1cc(C2CCCN(C(=O)c3cccs3)C2)on1 (stereo not drawn) | 8 | 16* | 9 | 0 | -9 | -1 | 5
COc1ccc(C(c2nnnn2Cc2cccs2)N2CCN(c3ccccc3F)CC2)cc1OC (stereo not drawn) | 8 | 11* | 14* | 0 | 16 | 5 | 4
Cn1cnnc1SCNC(=O)C(F)(F)F | 6 | 6 | 12* | 1 | 9 | -8 | -4
CCOC(=O)NC(=O)c1cn(Nc2ccccc2)c(=O)[nH]c1=O | -3 | 10* | -3 | 0 | 12 | 0 | 0
O=C1CCC[C@H]2C[C@H](NCc3ccc(Br)cc3)CC[C@]23CCCN13 | 0 | -2 | 1 | nt | 3 | nt | nt
CCOC(=O)Cc1csc(SCC(=O)Nc2cccc(Cl)c2)n1 | 0 | 14* | 3 | 0 | 7 | -11 | -4
